# JMJD2A Tudor inh – blocks the human JMJD2A Tudor domain; O75164; AlphaScreen JMJD2A-Tudor / H3K4me3 peptide binding; Potency, µM (titrated, usually from 114 µM), without a hit: at the highest dose activity change, negative = inhibition, actives largely listed as inhibitors; hit rate 4.4% among 390,000; AID 504339; note: % is set by controls: 0 for no effect and ±100 for the full control effect; nearly all actives have a fitted effect of over 50% in size
# L3MBTL1 block – blocks human L3MBTL1 | AlphaScreen L3MBTL1–H3K9me1 peptide binding | Potency, µM (highest dose often 57.1 µM), inactives show top-dose activity, negative = inhibition, most hits filed as inhibitors | hit rate 0.66% among 230,000 | AID 485360; note: % is set by controls: 0 for no effect and ±100 for the full control effect; nearly all actives have a fitted effect of over 60% in size
#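 First, the protein-peptide complex forms for 30 min at room temperature (L3MBTL1 50 nM, biotinylated H3K9me1 peptide 75 nM). Next, compounds are pin-transferred and incubated 30 min. Finally, AlphaScreen beads are added and read after 30 min.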
# VDR inhibitor – vitamin D3 receptor (human) inhibition | P11473 | VDR-SRC2-3 peptide fluorescence polarization, 2 h | Potency, µM, without a hit: max response, negative = inhibition, actives largely listed as inhibitors | hit rate 0.93% among 400,000; note: % is set by controls: 0 for no effect and ±100 for the full control effect
#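 Fluorescence polarization assay of small-molecule disruption of VDR binding to coregulator peptide SRC2-3. Compounds and controls pin-transferred, then read after 2 h incubation at ambient room temperature.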
# BAZ2B inh – BAZ2B (human) inhibition. AID 504333. Potency, µM (series often up to 114 µM), for the others: at the top dose activity change, negative = inhibition, actives largely listed as inhibitors. hit rate 4.4% among 360,000. AlphaScreen BAZ2B-H3K14Ac peptide displacement; note: % is set by controls: 0 for no effect and ±100 for the full control effect; nearly all actives have a fitted effect of over 60% in size
#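 BAZ2B (50 nM) with biotin-H3(5-23)K14Ac peptide (50 nM) in PBS pH 7.4, 0.01% Tween-20, preformed 30 min, then compound 30 min at room temperature; top concentration 110uM. AlphaScreen streptavidin donor/nickel chelate acceptor beads (10 ug/mL final), 20 min dark, signal read.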
# HP1b chromo inh – HP1-beta chromodomain-methylated histone interaction inhibition; AlphaScreen HP1-beta / biotin-H3K9me3 peptide binding; Potency, µM (top dose mostly 114 µM), without a hit: at the top dose activity change, negative = inhibition, hits mostly inhibitors; hit rate 0.56% among 390,000; note: nearly all actives have a fitted effect of over 70% in size
#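 AlphaScreen: HP1-beta (50 nM) preformed 30 min with biotin-H3(1-18)K9me3 peptide (50 nM) in PBS pH 7.4, 0.01% Tween-20. Compound added for 30 min at RT, then streptavidin donor/nickel chelate acceptor beads (10 ug/mL) for 30 min.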
# PLK1 PBD inh – blocks phosphopeptide binding to human PLK1 polo-box domain; Plk1 PBD binding of FITC phosphopeptide, fluorescence polarization; P53350; hit rate 2.8% among 360,000; Potency, µM, inactives show max response, negative = inhibition, usual class: inhibitors; note: series mostly up to about 57 µM; % is set by controls: 0 for no effect and ±100 for the full control effect; nearly all actives have a fitted effect of over 65% in size
# The depositor's hits bear a star; ? = inconclusive; . = no result given. An excerpt weighted towards active compounds, which were near 6.9% of everything screened. Calls come from the whole dose curve; as a rule, active = well fitted curve in the direction sought with a large enough effect; inconclusive = small, poorly fitted or top-dose-only effect, or another doubt; inactive = no such curve, though single readings can be large; an effect the other way counts as inactive or inconclusive. Potency is the fitted concentration of half-maximal effect.
SMILES,JMJD2A Tudor inh,L3MBTL1 block,VDR inhibitor,BAZ2B inh,HP1b chromo inh,PLK1 PBD inh
CC1(C)CC(=O)C=C(c2ccc3c(c2)OCO3)C1,1%,.,-1%,.,47%,-9%
COc1ccccc1NC(=O)CSc1nc2c(sc3ccccc32)c(=O)n1CCN(C)C,-24%,.,79µM*,-32%,40%,?
COc1ccccc1NC(=O)CSc1n[nH]c(-c2cccnc2)n1,-10%,.,2%,-17%,7%,1%
COc1cc(OC)c(NC(=O)Cn2c(=O)cc(C)c3c(C)nn(-c4ccc(C)cc4)c32)cc1Cl,-17%,.,1%,-19%,-13%,.
CCC(c1nnnn1Cc1ccc(OC)cc1)N1CCN(c2ccc(OC)cc2)CC1 (stereo unspecified),?,-20%,0%,35µM*,?,-3%
C(=C\c1ccco1)/c1ccc2ccccc2n1,-5%,14µM*,-1%,40µM*,?,-15%
CC(C)C[C@@H](CNCC(=O)[C@H](CC(C)C)NC(=O)c1[nH]cnc1C(=O)N[C@@H](C)CN)NC(=O)c1nc[nH]c1C(=O)N[C@@H](C)C(=O)O,-3%,.,-11%,.,29%,-4%
Nc1nc(NCc2ccco2)nc(N2CCCC2)c1[N+](=O)[O-],-26%,-10%,-3%,71µM*,-9%,-2%

# Source: PubChem BioAssay (National Center for Advancing Translational Sciences (NCATS))
